{"source": "PubChem BioAssay (NCATS)", "note": "Inconclusive results are not listed. A number with no mark means an inactive call. Calls follow the shape of the dose curve; as a rule, active = well fitted activation curve with a large enough effect; inconclusive = small, poorly fitted or top-dose-only effect; inactive = no such curve, though single readings can be large or run the other way."}
{"biological_target": "Cellular tumor antigen p53 (Homo sapiens) (UniProt P04637)", "sequence (P04637 whole entry, looked up)": "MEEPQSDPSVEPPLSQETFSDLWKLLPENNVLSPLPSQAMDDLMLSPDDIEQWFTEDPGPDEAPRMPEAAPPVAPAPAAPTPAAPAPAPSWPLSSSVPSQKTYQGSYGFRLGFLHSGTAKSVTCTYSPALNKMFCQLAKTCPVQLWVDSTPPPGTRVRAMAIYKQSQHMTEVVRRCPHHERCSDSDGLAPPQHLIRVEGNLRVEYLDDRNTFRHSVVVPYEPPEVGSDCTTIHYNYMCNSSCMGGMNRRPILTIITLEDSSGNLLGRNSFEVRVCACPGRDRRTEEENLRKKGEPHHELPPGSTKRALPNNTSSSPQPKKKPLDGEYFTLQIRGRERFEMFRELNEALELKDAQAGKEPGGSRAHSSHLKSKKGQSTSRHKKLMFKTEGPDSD", "experiment": "Primary qHTS for small molecule compounds that upregulate eGFP-tagged delta133p53alpha (in N-terminal) cells. (AID 2060322);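 also: series mostly up to about 56 µM; 0% = DMSO vehicle and 100% = reference activator; nearly all actives have a fitted effect of over 75% in size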", "conditions": "NCI-H358 eGFP-delta133p53alpha fluorescence, 24 h; activation: hits give high values", "procedure,_shortened": "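NCI-H358 cells pre-induced 24 h with 10 ng/ml doxycycline to express N-terminal eGFP-delta133p53alpha, then dosed 24 h at 37C without doxycycline; fixed, Hoechst-stained, GFP intensity by laser scanning cytometry, normalized to DMSO (0%) and 57.5 uM 5-azacytidine (100%).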", "units": {"activation": "%"}}
{"smiles": "N#Cc1cc(NC(=O)C(=O)O)c(Cl)c(NC(=O)C(=O)O)c1", "activation": 0.565}
{"smiles": "O=c1cc(CO)occ1O", "activation": -9.6}
{"smiles": "CC(C)(C)NC[C@H](O)COc1cccc2c1CCCC2=O", "activation": 8.47}
{"smiles": "CCN[C@H]1CN(CCCOC)S(=O)(=O)c2sc(S(N)(=O)=O)cc21", "activation": 13}
{"smiles": "Cc1cccc(C)c1NC(=O)c1ccc(N)cc1", "activation": -2.82}
